Shown are actives, neighbours in structure and some others; about 1.2% of the full set was active somewhere.
TLR4 MyD88 comp: inhibitors of TLR4-MyD88 association in cells, primary screen, cell-based, HeLa CL3-4, BLA complementation, FRET ratio. 0.18% of 200,000 active. HeLa CL3-4 TLR4/MyD88 BLA complementation. AID 861, 2007. inhibition, % at 8.4 µM. Toll-like receptor 4 (Homo sapiens) + Myeloid differentiation primary response protein …; in the data active = inhibition above about 25%;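 also: 0% = vehicle and 100% = reference inhibitor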
GC-B act: human GC-B receptor activators, primary screen, HEK293 GC-B cells, cGMP TR-FRET, EC30 CNP; Atrial natriuretic peptide receptor 2 (Homo sapiens), P20594; 0% at EC30 CNP, 100% saturating CNP; activation, % at 10 µM; 0.11% of 370,000 active;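 active = activation at 10 µM reaching about 35% in either raw or pattern-adjusted values, limit read from the data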
Neddyl block: inhibitors of cullin neddylation, primary screen, biochemical, TR-FRET, uHTS, NAE and Ubc12; inhibition, % at 25 µM; NEDD8-conjugating enzyme Ubc12 (Homo sapiens) + NEDD8-activating enzyme E1 regulatory …; AID 651699, 2012; 0.58% of 360,000 active; in the data active = inhibition above about 36%
Target sequence (P61081 whole entry, looked up): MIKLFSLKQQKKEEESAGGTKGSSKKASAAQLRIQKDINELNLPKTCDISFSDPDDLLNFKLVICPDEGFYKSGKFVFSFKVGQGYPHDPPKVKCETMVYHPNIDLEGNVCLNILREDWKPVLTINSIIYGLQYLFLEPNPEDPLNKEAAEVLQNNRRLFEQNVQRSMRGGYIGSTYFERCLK
Target sequence (Q13564 whole entry, looked up): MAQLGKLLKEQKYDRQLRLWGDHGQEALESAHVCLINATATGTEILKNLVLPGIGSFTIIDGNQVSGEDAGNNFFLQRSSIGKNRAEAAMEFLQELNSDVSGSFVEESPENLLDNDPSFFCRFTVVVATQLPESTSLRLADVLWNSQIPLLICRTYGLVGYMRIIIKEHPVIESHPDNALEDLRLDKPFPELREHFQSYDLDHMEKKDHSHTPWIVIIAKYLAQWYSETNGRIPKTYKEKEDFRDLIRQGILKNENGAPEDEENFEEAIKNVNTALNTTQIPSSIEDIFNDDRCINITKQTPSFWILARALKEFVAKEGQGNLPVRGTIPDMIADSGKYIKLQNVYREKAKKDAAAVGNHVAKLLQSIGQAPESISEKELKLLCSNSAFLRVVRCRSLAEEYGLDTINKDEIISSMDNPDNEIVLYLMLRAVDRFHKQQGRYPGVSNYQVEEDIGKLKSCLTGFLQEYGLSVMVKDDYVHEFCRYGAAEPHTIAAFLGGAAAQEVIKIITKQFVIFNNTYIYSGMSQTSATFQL
TLR9-MyD88 inh: inhibitors of TLR9-MyD88 association in cells, primary screen, cell-based, CHO, BLA complementation, fluorescence. CCF4 FRET ratio. Toll-like receptor 9 (Homo sapiens) + Myeloid differentiation primary response protein …. inhibition, % at 4.98 µM. 0.21% of 340,000 active;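 active = inhibition above the mean over all tested compounds plus 3 SD, cut at about 21% in these data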;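 also: 0% = DMSO only wells and 100% = clavulanate BLA inhibitor control wells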
NOD2 RIPK2 PPI: NOD2-RIPK2 binding disruptors in cells, primary screen, fluorescence, CHO cells, BLA complementation; 0.38% of 360,000 active; inhibition, % at 4.98 µM; AID 624267, 2012; CCF4 ratio; in the data active = inhibition above about 21%;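 also: 0% = vehicle only and 100% = reference blocker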
NPR1 activator: GC-A stimulated cGMP production enhancers – HEK293 GC-A cells, cGMP TR-FRET, EC30 ANP, primary screen. Atrial natriuretic peptide receptor 1 (Homo sapiens), P16066. 0% at EC30 ANP, 100% saturating ANP. activation, % at 10 µM. 0.14% of 370,000 active. AID 1671463, 2021; in the data active = activation above about 40%
NOD2 RIPK2 conf: NOD2-RIPK2 binding disruptors, retest, confirmation, fluorescence, CHO cells, BLA complementation, triplicate. shares compounds with NOD2 RIPK2 PPI. CCF4 FRET. inhibition, % at 4.98 µM. 70% of 1,200 active. AID 624370, 2012;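 active = mean inhibition across replicates above a set limit taken from the earlier primary screen, cut at about 21% in these data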;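 also: 0% = DMSO-only wells and the high end = clavulanate BLA-blocked wells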
NOD2 BLA counter: NOD2-RIPK2 counterscreen BLA reporter activity | CHO BLA reporter, CCF4 FRET ratio | shares compounds with NOD2 RIPK2 PPI | inhibition, % at 4.98 µM | 57% of 1,200 active | AID 624371;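 active = mean inhibition above the low-control mean inhibition plus three low-control SD, cut at about 11% in these data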;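 also: 0% = DMSO only wells and 100% = clavulanate high control wells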
* = called active by the depositor.

Results for CCOC(=O)C1(C)CCN1C(=O)/C=C/c1ccccc1 (configuration not stated) ?
GC-B act: 4.5; Neddyl block: -0.2; NOD2 RIPK2 PPI: 20.9*; NPR1 activator: 4.3; NOD2 RIPK2 conf: 1.6; NOD2 BLA counter: -1.5

Results for C=CCN(C)CC#Cc1ccccc1C ?
GC-B act: 11.2; NPR1 activator: 4.3

How did CC1=NNC(=O)/C1=C\c1cn(-c2ccccc2)nc1-c1ccccc1 do in these assays?
TLR4 MyD88 comp: 6.8; GC-B act: -9.5; Neddyl block: 7.3; TLR9-MyD88 inh: 3.0; NOD2 RIPK2 PPI: 54.4*; NPR1 activator: -8.6; NOD2 RIPK2 conf: 60.3*; NOD2 BLA counter: 5.3

What do the screens show for `CCC(C)n1nnc2c(=O)oc3ccccc3c21` (configuration not stated)?
TLR4 MyD88 comp: 17.3; GC-B act: -1.0; Neddyl block: -1.9; TLR9-MyD88 inh: 1.2; NOD2 RIPK2 PPI: -0.2; NPR1 activator: 2.9

Results for CN1CCN(Cc2c(O)c(Cl)cc3c(-c4ccccc4)cc(=O)oc23)CC1 ?
TLR4 MyD88 comp: 4.9; GC-B act: 1.5; TLR9-MyD88 inh: 5.5; NOD2 RIPK2 PPI: 21.2*; NPR1 activator: 3.4; NOD2 RIPK2 conf: 21.4*; NOD2 BLA counter: 24.1*

What do the screens show for `O=C(COC(=O)c1cccc2c1C(=O)c1ccccc1C2=O)NC1CCCCC1`?
TLR4 MyD88 comp: 11.2; GC-B act: 8.0; Neddyl block: -51.7; TLR9-MyD88 inh: 0.1; NOD2 RIPK2 PPI: -3.8; NPR1 activator: 6.0

What do the screens show for `O=C1NC[C@H](CCCCN2C[C@H](Cc3ccc(O)cc3)N(CCc3ccc(O)cc3)C(=O)C2=O)N(CCc2ccccc2)C1=O`?
GC-B act: 5.1; Neddyl block: 4.4; NOD2 RIPK2 PPI: -4.7; NPR1 activator: 3.5

What do the screens show for `COC(=O)c1cc(C(c2ccccc2O)C2CCCO2)n2cccc(C(C)(C)C)c12` (configuration not stated)?
GC-B act: -22.8; NPR1 activator: -29.5

Results for O=C(NCC(c1cccs1)N1CCOCC1)c1cc2ccccc2oc1=O (configuration not stated) ?
GC-B act: -3.1; Neddyl block: -26.8; TLR9-MyD88 inh: -21.5; NOD2 RIPK2 PPI: -2.6; NPR1 activator: -0.4

How did CC(C)(C)N(Cc1cn(CC2CCCCC2)nn1)S(=O)(=O)c1ccccc1Br do in these assays?
GC-B act: 5.6; NPR1 activator: -0.5

What do the screens show for `N#Cc1sc2nc(C3CC3)cc(-c3ccc(Cl)cc3)c2c1N`?
TLR4 MyD88 comp: 12.6; GC-B act: 0.3; TLR9-MyD88 inh: 14.3; NOD2 RIPK2 PPI: 27.9*; NPR1 activator: 8.7; NOD2 RIPK2 conf: 19.1; NOD2 BLA counter: 25.0*

How did Cc1cccc(C)c1N1CCN(C(c2cc3ccccc3o2)c2nnnn2C(C)(C)C)CC1 (configuration not stated) do in these assays?
Neddyl block: -3.7; NOD2 RIPK2 PPI: 21.4*; NOD2 RIPK2 conf: -4.2; NOD2 BLA counter: -5.3

Results for O=c1c(O)c(-c2cccs2)oc2ccc(Cl)cc12 ?
TLR4 MyD88 comp: 14.0; GC-B act: -0.7; Neddyl block: -25.4; TLR9-MyD88 inh: 21.0*; NOD2 RIPK2 PPI: 44.5*; NPR1 activator: 14.7; NOD2 RIPK2 conf: 45.4*; NOD2 BLA counter: 51.6*

How did O=C(CSc1nnc(-c2cccnc2)n1Cc1ccco1)Nc1ccc(F)cc1Cl do in these assays?
GC-B act: -1.4; NPR1 activator: -5.0

How did O=C1C=CC(=O)N1c1ccc2c(c1)Cc1cc(F)ccc1-2 do in these assays?
GC-B act: 15.9; Neddyl block: 3.2; TLR9-MyD88 inh: 4.3; NOD2 RIPK2 PPI: 22.7*; NPR1 activator: 8.7; NOD2 RIPK2 conf: 64.2*; NOD2 BLA counter: 15.6*

How did CC(=O)c1ccc(OCCCC(=O)Nc2ccc(C)c(S(=O)(=O)N3CCCCC3)c2)cc1 do in these assays?
GC-B act: 0.7; Neddyl block: -3.6; TLR9-MyD88 inh: -8.1; NOD2 RIPK2 PPI: 36.3*; NPR1 activator: 0.4; NOD2 RIPK2 conf: -7.1; NOD2 BLA counter: -6.7

Results for COC(=O)C1CN(Cc2ccc(C)cc2)CCS(=O)(=O)N1Cc1cn(Cc2ccccc2)nn1 (configuration not stated) ?
GC-B act: -3.9; NPR1 activator: -6.3

What do the screens show for `COc1ccc(NC(=O)C(c2ccc(C#N)cc2)n2c(=O)c(-c3cc4ccccc4[nH]3)nc3ccccc32)cc1` (configuration not stated)?
GC-B act: 0.2; NOD2 RIPK2 PPI: 56.5*; NPR1 activator: 3.3; NOD2 RIPK2 conf: 54.5*; NOD2 BLA counter: 72.0*

What do the screens show for `CCOC(=O)CC[C@@H]1CC[C@]2(CCCN(Cc3ccc(Cl)cc3)C2)O1`?
GC-B act: -6.9; NPR1 activator: -0.1

How did CN(C)CCNc1ncnc2c1ncn2[C@H]1CN(Cc2ccc(-c3ccccc3)cc2)C[C@@H](CO)O1 do in these assays?
GC-B act: -2.7; Neddyl block: -1.1; NOD2 RIPK2 PPI: -5.0; NPR1 activator: 5.2

Results for Fc1ccc(/C=C2\CCCC3=C2Nc2ncnn2C3c2ccc(F)cc2)cc1 (configuration not stated) ?
TLR4 MyD88 comp: -9.8; GC-B act: -13.0; Neddyl block: 14.3; TLR9-MyD88 inh: 4.9; NOD2 RIPK2 PPI: 25.8*; NPR1 activator: -21.6; NOD2 RIPK2 conf: 10.6; NOD2 BLA counter: 13.9*

How did O=C(NCc1cccnc1)c1ccc2sc([C@H]3C[C@H](O)[C@@H](CO)O3)nc2c1 do in these assays?
GC-B act: 4.8; Neddyl block: 13.5; NOD2 RIPK2 PPI: 3.0; NPR1 activator: 0.7

How did Clc1ccc([C@H]2OC[C@@]3(CNCCc4c[nH]c5ccccc45)CS[C@H](c4ccc(Cl)cc4)N23)cc1 do in these assays?
GC-B act: -4.4; NPR1 activator: -16.6

How did COCC(=O)O[C@]1(CCN(C)CCCc2nc3ccccc3[nH]2)CCc2cc(F)ccc2[C@@H]1C(C)C do in these assays?
GC-B act: -12.8; Neddyl block: 3.6; TLR9-MyD88 inh: -10.3; NOD2 RIPK2 PPI: 24.8*; NPR1 activator: -25.3; NOD2 RIPK2 conf: 20.3; NOD2 BLA counter: -3.2
